Experimental data published in publication PMC4552634, “A New Set of Chemical Starting Points with Plasmodium falciparum Transmission-Blocking Potential for Antimalarial Drug Discovery” (PLoS ONE, 2015).
Out of some 13,000 compounds screened, about 3,200 (25%) showed an effect of 50% or more. The list shows a part of the results.

Tested on: P. falciparum stage V gametocytes
Set-up: BacTiter-Glo ATP luminescence viability of purified stage V gametocytes in 384-well plates, per cent inhibition versus DMSO
Settings: 48 h, 5 µM; inhibitor

| SMILES | % Inhibition |
| --- | --- |
| Cc1ccccc1N1CCN(c2ccc(C(=O)NC(C)C)cn2)CC1 [TCMDC-134577] | -17.52% |
| O=C(/C=C/c1ccc(Cl)c(Cl)c1)N1CCC(CCN2CCC(c3nc4ccc(O)cc4[nH]3)CC2)CC1 [TCMDC-140127] | -21.57% |
| CN(CCN(C)CC(O)c1ccc(Cl)c(Cl)c1)CC(O)c1ccc(Cl)c(Cl)c1 (stereo not drawn) [TCMDC-141988] | -33.12% |
| O=C(Nc1ccc(-c2cccc(-c3nc4ccc(C(F)(F)F)cc4[nH]3)c2)cc1)c1csnn1 [TCMDC-136903] | -25.31% |
| Cc1nc(-c2cccc(C(F)(F)F)c2)n2nc(Nc3ccc(OCCN4CCCC4)cc3)ncc12 [TCMDC-138911] | 108.6% |
| Cc1ccccc1C1CCN(c2ccc(C(=O)NC3CC3)cn2)CC1 [TCMDC-134592] | 24.07% |
| NC1=NC(c2ccccc2)N(c2ccccc2)C(N)=N1 (stereo not drawn) [TCMDC-123669] | -71.64% |
| COc1ccc(CNC(=O)Nc2cc3cc(-c4ccc(CN5CCCC5)cc4)ccc3n3c(C)nnc23)cc1 [TCMDC-136720] | 98.19% |
| Cc1ccc(CNC(=O)[C@H](CCCN)Nc2nc(NCC3CCCCC3)ncc2C)cc1 [TCMDC-134754] | 82.69% |
| CCCCOC(=O)[C@H](CCC)NC(=O)c1ccc(NS(=O)(=O)c2ccc3nc(N)[nH]c(=O)c3c2)cc1 [TCMDC-137698] | 14.55% |
| Cc1cccc2nc(-c3ccc(-c4cccc(CN5CCN(c6ccc(C#N)cn6)CC5)c4)s3)[nH]c12.O=C(O)C(F)(F)F [TCMDC-133111] | -25.75% |
| C#CCNC(=O)c1ccc(-c2ccnc(Nc3cccc(CCCN4CCOCC4)c3)n2)s1 [TCMDC-136764] | 20.31% |
| CNC(=O)Cc1ccc(C(=O)Nc2cccc(-c3ccc(-c4nc5cccc(C)c5[nH]4)s3)c2)cc1 [TCMDC-137076] | -37.06% |
| CN1CCC(Oc2ccc(CN3CC[C@H](NC(=O)c4ccc(Cl)c(Cl)c4)C3)c3ccccc23)C1 (some centres unmarked) [TCMDC-140271] | 51.75% |
| Cc1ccc(C)c(Sc2ccc(NC(=O)CN3CCN(C(=O)c4ccco4)CC3)cc2)c1 [TCMDC-124860] | -17.66% |
| O=C(Nc1ccc(OC2CCN(Cc3ccc(F)cc3)CC2)c(Cl)c1)c1ccccc1 [TCMDC-133751] | 2.198% |
| Cc1ccc(-c2nc3ccc(C(=O)NC4CCN(Cc5ccccc5)CC4)cc3[nH]2)cc1 [TCMDC-133073] | 5.058% |
| N#Cc1ccc(N[C@@H](CC2CCCCC2)C(=O)NCc2cc(Cl)cc(Cl)c2)c2ccccc12 [TCMDC-136626] | 13.09% |
| O=C(NCCN1CCOCC1)c1ccc(-c2ccc(CNCCCc3ccccc3)cc2)nc1 [TCMDC-134245] | 16.29% |
| Cc1cccc(C)c1C1CCN(C2CCC(NC(=O)/C=C/c3ccccc3)CC2)CC1 (centres unmarked) [TCMDC-132879] | -22.62% |
| CCCCCCNC(=O)C1Cc2c([nH]c3ccc(Br)cc23)C2(CCN(Cc3ccccc3)CC2)N1 (centres unmarked) [TCMDC-141181] | 96.4% |
| CCC(C(C)C)n1ccc2c3c(N)nc(N)nc3ccc21 (centres unmarked) [TCMDC-137872] | 10.31% |
| FC(F)(F)c1cccnc1N1CCC(Nc2nc3ccc(Cl)cc3[nH]2)CC1 [TCMDC-135644] | -32.98% |
| CCOC(=O)c1c(NC(=O)c2ccccc2)sc2c(O)c(CN(CC)CC)ccc12 [TCMDC-124066] | -13.75% |
| CC(C)(C)c1ccc(CN2CCC(CNC(=O)c3cc(-c4ccccc4)nc4ccccc34)CC2)cc1 [TCMDC-139154] | 75.79% |

| SMILES | % Inhibition |
| --- | --- |
| CCCc1cc(OC)c(C[C@@H]2c3cc(O)c(Cl)cc3CCN2C)cc1OC [TCMDC-138128] | -6.481% |
| CS(=O)(=O)c1ccc(CCNCc2ccc(-c3ccc(CN(C(=O)c4ccco4)C4CCN(Cc5ccccc5)CC4)cc3)nc2)cc1 [TCMDC-141510] | 87.45% |
| O=C(NCCc1ccccc1)c1cc(-c2cccnc2)cnc1NCC1CC1 [TCMDC-136700] | 4.382% |
| OCCN1CCN(Cc2cccc(-c3cccc(-c4nc5ccc(F)cc5[nH]4)c3)c2)CC1 [TCMDC-133035] | -22.3% |
| CCCC(C)c1cnc2nc(N)nc(N)c2c1C (centres unmarked) [TCMDC-137924] | 4.639% |
| c1cc(CN2CCCCC2)cc(-c2ccc(-c3nc4ccccc4[nH]3)cc2)c1 [TCMDC-133890] | -8.246% |
| COc1ccc(CNC(=O)Nc2cccc(-c3csc(N=C(N)N)n3)c2)cc1 [TCMDC-139554] | 8.01% |
| Cc1ccc(NC(=O)c2ccc(Cl)c(Cl)c2)cc1-c1ccc(C(=O)Nc2ccncc2)cc1 [TCMDC-133696] | -4.564% |
| Cc1cccc2[nH]c(-c3cccc(-c4ccc(NC(=O)c5ccc(=O)[nH]n5)cc4)c3)nc12 [TCMDC-137034] | -23.81% |
| Cc1cc(=O)[nH]c(-n2nc(C)cc2NC(=O)C2(c3ccc(Cl)cc3)CCCC2)n1 [TCMDC-124943] | 43.65% |
| O=C(Cc1cccc2ccccc12)NC1CCN(c2ccnc3cc(Cl)ccc23)C1 (centres unmarked) [TCMDC-133666] | -21.93% |
| CCCCCN1CCCC(NS(=O)(=O)c2ccc(C(=O)Nc3cccc(C(F)(F)F)c3)cc2)C1 (centres unmarked) [TCMDC-132774] | -2.262% |
| CS(=O)(=O)Nc1ccc2[nH]cc(C3CCN(CC4CCN(C(=O)/C=C/c5ccc(Cl)c(Cl)c5)CC4)CC3)c2c1 [TCMDC-139813] | 20.88% |
| O=C(Nc1ccc(OC2CCN(Cc3ccc(F)cc3)C2)cc1)c1ccco1 (centres unmarked) [TCMDC-133758] | 44.14% |
| COc1cccc(CCc2nc3c(N4CCC(Cc5ccccc5)CC4)cccc3n2CC2CNCCO2)c1 (stereo not drawn) [TCMDC-133535] | 83.91% |
| Cc1[nH]c(C)c(-c2ccc(CCc3ccc(C(F)(F)F)cc3)nc2)c(=O)c1Cl [TCMDC-136051] | 71.49% |
| Oc1ccc(CCNCCCCNCCc2ccc(Cl)cc2)cc1O [TCMDC-131265] | 107% |
| CCCN(CCC)CCCNc1ccc(C(=O)Nc2ccc(C)c(F)c2)cc1[N+](=O)[O-] [TCMDC-125685] | 15.23% |
| CN1CCC(c2c[nH]c3ccc(NC(=O)Nc4ccc(-c5ccncc5)c(Cl)c4Cl)cc23)CC1 [TCMDC-139179] | -11.47% |
| CCN(CC)CCN(Cc1ccc(-c2ccc(Cl)cc2)cc1)C(=O)Cn1cc(CN(C)C)c(=O)nc1SCc1ccc(F)cc1 [TCMDC-140406] | 107.7% |
| NC(=O)c1ccccc1OCC(=O)Nc1cccc(-c2cccc(-c3nc4ccccc4[nH]3)c2)c1 [TCMDC-132127] | 20.22% |
| CCCc1cc(=O)[nH]c(-n2nc(C)cc2NC(=O)CC(c2ccccc2)c2ccccc2)n1 [TCMDC-124940] | 43.65% |
| O=C(c1ccc(-c2ccccn2)s1)N1CCc2cc3nccc(N4CCN5CCC[C@H]5C4)c3cc21 [TCMDC-140047] | 34.48% |
| CC(=O)N(C)/N=C/[C@H](CCc1ccccc1)NC(=O)[C@H](CC(C)C)NC(=O)c1cccc(OCCN2CCOCC2)c1 [TCMDC-135821] | 14.53% |
| O=C(/C=C/c1ccc(Cl)c(Cl)c1)NC1CCC(CN2CCC(c3c[nH]c4ccncc34)CC2)CC1 (centres unmarked) [TCMDC-140109] | 103.5% |
